From PubChem
FGF22 binding = binders of recombinant human FGF22 by thermal shift; SYPRO orange fluorescence; percent of sucrose octasulfate shift, DMSO zero; Q9HCT0; 340,000 compounds, 1.5% hits; activity (Tm shift, normalised), % at 9.99 µM;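 active = mean Tm shift, scaled 0 neutral to 100 positive control, at about 1.3% or above, every replicate too, limit read from the data; inconclusive = no clear call, values can overlap the other calls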
Target sequence (Q9HCT0 whole entry, looked up): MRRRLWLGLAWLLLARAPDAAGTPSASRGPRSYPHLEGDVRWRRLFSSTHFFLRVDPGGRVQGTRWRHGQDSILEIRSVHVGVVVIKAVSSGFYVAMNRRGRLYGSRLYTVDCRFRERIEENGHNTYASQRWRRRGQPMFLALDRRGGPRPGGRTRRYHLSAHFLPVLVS
AF4-AF9 inh = blocks AF4 peptide binding to human AF9; P42568; AlphaScreen, biotin-AF4 peptide binding to FLAG-AF9; inhibition, % at 10 µM; 350,000 compounds, 0.47% hits; AID 651704;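 active = every replicate reaching a set inhibition limit, whatever the replicate mean, cut at about 25% in these data; inconclusive = mean inhibition reaches that limit but some replicates miss it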;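 note: 0% = plate neutral control median and 100% = total signal loss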
esBAF inh = SWI/SNF esBAF complex inhibition. mouse ES cells, Bmi1-luciferase knock-in reporter, 24 h; 100% = twice the neutral-well signal. reporter increase, % at 12.5 µM. 350,000 compounds, 2% hits. AID 602393; in the data active = activation above about 40%; inconclusive = no clear call, values can overlap the other calls;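 note: 0% = median of the plate's neutral control wells and 100% = double that signal; a rise in the Bmi1 reporter signal indicates esBAF inhibition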
MITF TRPM1 HTS = activators of MITF-driven TRPM1 promoter activity in SK-MEL-5 cells | SK-MEL-5 TRPM1-promoter luciferase, 24 h; % of positive control, neutral wells = 0 | activation, % at 12.5 µM | 300,000 compounds, 0.75% hits | AID 588334;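 active = mean activation of at least 80% with every replicate also reaching 80%; inconclusive = mean reaches 80% but some replicate falls short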;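 note: 0% = neutral control wells and 100% = parthenolide positive control wells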
Wnt act = Wnt/beta-catenin pathway activation; Wnt/beta-catenin reporter cell assay, activator, plate reader; activation, % at 9.35 µM; 300,000 compounds, 1.2% hits; AID 743398; in the data active = activation above about 30%, passing the limit was not always enough; inconclusive = no clear call, values can overlap the other calls;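 note: 0% = neutral control wells and 100% = positive control wells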
SMARCA2 act = increases SMARCA2 function in MMTV reporter cells | MG213 cells, MMTV-luciferase reporter, dexamethasone, overnight | 370,000 compounds, 1% hits | AID 652017 | activation, % at 9.1 µM; in the data active = activation above about 7.8%;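 note: 0% = vehicle wells and 100% = reference activator wells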
SMARCA2 act conf = confirmation of SMARCA2 (BRM) function activators | 3,500 compounds, 30% hits | activation, % at 9.1 µM | MG213 cells, MMTV-luciferase with dexamethasone, luminescence, overnight; MG213 cells expressing E1A, Rb sequestered; DMSO wells 0%, reference activator 100% | shares compounds with SMARCA2 act;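 active = activation above its plate's cutoff, the mean activation of tested wells plus 3 SD, cut at about 7.9% in these data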
VP16 Luc act = counter-screen for SMARCA2 activators: GAL4-VP16 luciferase reporter activation; shares compounds with SMARCA2 act; HEK293 GAL4-VP16 pG5luc reporter, luciferase luminescence; scaled: DMSO wells 0%, SAHA wells 100%; activation, % at 9.1 µM; 3,500 compounds, 41% hits;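 active = activation above the solvent-only control well mean plus 3 SD, averaged across control plates, cut at about 5.2% in these data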
* = called active by the depositor; ? = inconclusive; · = no result given. Sampled rows, rich in hits. Any-hit rate of the full collection: about 4.3%.

SMILES	FGF22 binding	AF4-AF9 inh	esBAF inh	MITF TRPM1 HTS	Wnt act	SMARCA2 act	SMARCA2 act conf	VP16 Luc act
Cc1ccc(C(=O)NCCCc2ccccc2)c(C)c1	0.0	-1.5	·	50.5	7.4	10.4*	13.3*	8.5*
CNC[C@@H]1Oc2ccc(NS(C)(=O)=O)cc2C(=O)N([C@H](C)CO)C[C@H]1C	-0.3	0.8	0.1	·	·	·	·	·
COc1cccc(C2(c3cccc(OC)c3)CC2C(=O)Nc2cccc3ccccc23)c1 (stereo not drawn)	·	·	1.3	-6.7	-1.0	9.6*	-7.2	0.8
N#C/C(=N\Nc1cccc(F)c1)C(=N)N1CCCCCC1	0.5	-1.9	·	?	12.8	8.5*	7.3	11.0*
C[C@@H]1CN([C@H](C)CO)C(=O)CCCn2cc(nn2)CO[C@H]1CN(C)Cc1ccc2c(c1)OCCO2	·	·	-4.5	·	·	·	·	·
COc1cccc(NC(=O)CN(C)C(=O)c2ccc(N3CCOCC3)c([N+](=O)[O-])c2)c1	-0.1	1.8	·	9.8	-4.6	1.5	·	·
O=C(C1=C(O)C(=O)N(c2nccs2)C1c1ccccc1)c1cc2ccccc2o1 (stereo not drawn)	0.4	1.3	·	·	?	14.1*	-1.2	3.4
CN(C)CCNC(=O)c1cccc2nc3c(ccc4ccccc43)nc12	-0.1	?	·	·	5.9	18.7*	31.5*	3.9
COc1cccc(NC(=O)c2ncc(Cl)c(Cl)c2Cl)c1	0.4	-2.7	4.8	11.5	22.0	8.7*	5.9	2.0
COc1ccc(NC(=O)c2c(Cl)nc3ccccn23)cc1	42.6	0.4	3.8	6.4	·	-3.3	·	·
Nc1ccc2cc3ccc(N)cc3nc2c1	·	·	·	·	·	42.8*	-11.4	-2.3
N#Cc1c(NC(=O)C2CC2)sc2c1CCCCC2	·	·	·	10.7	·	8.9*	6.9	7.4*
Nc1c(C(=O)O)sc2nc3c(cc12)CCCC3	0.1	-0.6	·	·	14.9	-3.4	·	·
O=C(Nc1nc2ccccc2n1CCN1CCOCC1)c1ccc(Cl)cc1	0.2	0.3	18.1	·	15.8	8.0*	-2.6	2.2
Cc1ccc(C(=O)N2CCOCC2)cc1Cl	·	·	-4.9	·	-1.1	-2.7	·	·
COCCn1c(=O)[nH]c2cc(C(=O)Nc3nnc(C)s3)ccc21	-0.2	1.3	0.6	30.1	5.0	8.2*	4.4	2.8
Cc1ccc(C)c(OCC(=O)O/N=C(\N)c2ccccn2)c1	·	·	72.1*	95.7*	45.4*	9.2*	4.0	8.2*
COc1ccccc1NC(=O)Nc1ccc(S(=O)(=O)Nc2onc(C)c2C)cc1	0.7	1.9	-6.4	·	-1.7	8.2*	-1.1	-0.1
COc1cccc(NC(=O)C2CC2(c2cccc(OC)c2)c2cccc(OC)c2)c1 (stereo not drawn)	0.0	2.1	·	2.0	-2.1	-2.0	·	·
N#CCCN1CCN(C2=NC(=O)/C(=C\c3cccs3)S2)CC1	44.1*	-0.9	·	24.4	12.5	8.8*	1.8	-0.9
COc1ccc(S(=O)(=O)NCc2cccnc2)cc1C(=O)N1CCCCC1	-0.5	0.3	-3.9	·	-2.8	9.8*	-1.3	0.5
CCn1c(C)nc2cc(C(=O)NNS(=O)(=O)c3c(C)c(C)cc(C)c3C)ccc21	·	·	-9.0	-14.4	-1.8	11.9*	-1.0	0.0
CCOC(=O)C1=C(C)NC(=O)C(C#N)C1c1ccncc1 (stereo not drawn)	0.2	3.5	-6.2	1.5	-0.3	9.8*	-3.2	-1.7
O=C(NCc1ccccc1)C(=O)Nc1cccc(C(=O)O)c1	0.0	-0.7	-58.9	-59.8	6.4	12.6*	10.0*	11.4*
COc1cccc(N2CCN(c3nc(-c4ccccc4C)cc(=O)[nH]3)CC2)c1	0.1	6.0	1.7	·	-1.0	13.3*	36.0*	1.3
SMILES	FGF22 binding	AF4-AF9 inh	esBAF inh	MITF TRPM1 HTS	Wnt act	SMARCA2 act	SMARCA2 act conf	VP16 Luc act
O=C(c1cc(Cl)ccc1Cl)N1CCOCC1	0.1	-2.0	-8.2	-15.6	-1.7	10.5*	8.2*	1.4
N#C[C@H]1[C@H](c2ccccc2-c2ccccc2F)[C@H](CO)N1C(=O)Cc1ccccc1	-0.2	-0.5	·	·	·	·	·	·
CO[C@H]1CN(C)C(=O)c2ccc(NC(=O)c3cc(C)on3)cc2OC[C@@H](C)N(C(C)=O)C[C@H]1C	-0.1	-1.9	-3.5	·	·	·	·	·
COc1ccc(-c2cn3cccc(C)c3n2)cc1Br	·	·	98.9*	49.7	35.4*	10.0*	6.8	14.3*
CC1(C)Cc2ccccc2C(CSc2ccccc2C(=O)O)=N1	·	11.2	8.0	1.0	-2.1	-3.0	·	·
COC(=O)c1ccc2nc(NC(=O)C3CC3)sc2c1	-0.4	0.9	-22.4	60.6	27.6	11.6*	8.7*	5.3*
COC1C=COC2(C)Oc3c(C)c(O)c4c(O)c(c(CN5CCN(C)CC5)c(O)c4c3C2=O)NC(=O)C(C)=CC=CC(C)C(O)C(C)C(O)C(C)C(OC(C)=O)C1C (stereo not drawn)	-1.1	-0.2	·	·	-2.2	7.8	·	·
C[C@H](CO)N1C[C@H](C)[C@H](CN(C)Cc2cccc(F)c2)Oc2cc(-c3cccc(C#N)c3)ccc2S1(=O)=O	-0.7	-1.4	1.6	·	·	·	·	·
CCOC(=O)c1cn2nc(Oc3ccc(C)cc3)ccc2n1	-0.2	1.5	·	·	20.0	14.6*	2.3	2.4
COC(=O)c1c(C)[nH]c(C(=O)CN2C(=O)C3CC=CCC3C2=O)c1C (stereo not drawn)	0.0	-1.1	?	52.7	20.3	9.0*	5.8	5.1
CNC(=O)c1ccc2snnc2c1	-0.1	3.4	-7.6	·	-0.7	-2.7	·	·
CCCNC(=O)N1C[C@H](C)[C@H](OC)CN(C)C(=O)c2cc(NS(=O)(=O)CC(F)(F)F)ccc2OC[C@H]1C	0.0	-0.6	-7.0	·	·	·	·	·
C[C@H](CO)N1C[C@H](C)[C@H](CN(C)C)Oc2cc(C#CC3(O)CCCC3)ccc2S1(=O)=O	-0.7	-2.9	-8.2	·	·	·	·	·
COc1ccccc1CN(C)C(=O)c1ccc(S(=O)(=O)NCc2ccco2)cc1	0.1	1.8	-1.0	-6.6	-5.0	11.4*	1.2	3.2
Cc1noc(C)c1NC(=O)Nc1ccc2c(c1)C(=O)N([C@@H](C)CO)C[C@H](C)[C@H](CN(C)S(=O)(=O)c1ccc(Cl)cc1)OCCCC[C@@H](C)O2	-0.1	-0.1	-10.1	·	·	·	·	·
O=C(Nc1cccc(C(F)(F)F)c1)C(=O)N1CCCCC1	0.3	-2.2	22.7	26.7	6.0	9.5*	2.0	2.6
O=C(CCN1C(=O)COc2ccccc21)NCCN1CCN(c2ccccc2F)CC1	·	-4.6	·	-11.7	-4.5	8.7*	-1.1	1.9
Clc1ccc(-c2nnc(-c3ccccc3)o2)cn1	-0.3	-0.9	34.2	·	15.1	8.6*	4.1	3.5
Cc1ccccc1-c1nc2ccccc2c(=O)o1	0.3	-4.3	8.7	·	-2.9	-0.4	·	·
